Values joined by “and” are separate entries in the source; they are usually repeats but may differ in a detail not shown here. Equal values may be shown once. Screen size: about 5,500 compounds; about 2,000 (36%) were called active. About 18% were inconclusive and are not listed. No stated cut-off is given here; in the data, active means normalized growth mostly below about 0.91 (no sharp cut-off); inconclusive means no clear call, values can overlap the other calls; inactive means mostly above about 0.92. The list shows a part of the results. Some structures have more than one record in an assay (separate samples or runs), and their calls can disagree.
Assay: chemical genetic growth profiling, strain panel (AID 1159580);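 further: tested at 20 µM; growth read once vehicle control cultures reached saturation at 30 °C; 1 = growth at the plate median or of vehicle wells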
Settings: growth OD

**Q.** Which results are given for COC(=O)C1=C(C)NC(C)=C(C(=O)OC)C1c1ccccc1[N+](=O)[O-]?
**A.** normalized growth (S. cerevisiae deletion strains, locus YKL009W, strain mrt4, stronger effect = lower value): 0.959 (inactive); normalized growth (S. cerevisiae deletion strains, locus YKL068W, stronger effect = lower value): 0.965 (inactive); normalized growth (S. cerevisiae deletion strains, locus YKL085W, strain MDH1 (second series), stronger effect = lower value): 0.956 (inactive); normalized growth (S. cerevisiae deletion strains, locus YKL085W, strain MDH1, stronger effect = lower value): 0.956 (inactive); normalized growth (S. cerevisiae deletion strains, locus YKL160W, strain elf1, stronger effect = lower value): 0.901 (active); normalized growth (S. cerevisiae deletion strains, locus YKL190W, strain CNB1, stronger effect = lower value): 0.84 (active); normalized growth (S. cerevisiae deletion strains, locus YKR001C, strain vps1, stronger effect = lower value): 0.852 (active); normalized growth (S. cerevisiae deletion strains, locus YKR026C, strain gcn3, stronger effect = lower value): 0.968 (inactive); normalized growth (S. cerevisiae deletion strains, locus YKR091W, strain srl3, stronger effect = lower value): 0.954 (inactive); normalized growth (S. cerevisiae deletion strains, locus YLL001W, strain dnm1, stronger effect = lower value): 0.972 (inactive); normalized growth (S. cerevisiae deletion strains, locus YLL026W, stronger effect = lower value): 0.946 (inactive); normalized growth (S. cerevisiae deletion strains, locus YLL041C, strain sdh2, stronger effect = lower value): 0.931 (inactive); normalized growth (S. cerevisiae deletion strains, locus YLR027C, strain aat2, stronger effect = lower value): 0.899 (active); normalized growth (S. cerevisiae deletion strains, locus YLR039C, strain RIC1, stronger effect = lower value): 0.535 (active); normalized growth (S. cerevisiae deletion strains, locus YLR058C, strain SHM2, stronger effect = lower value): 0.996 (inactive); normalized growth (S. cerevisiae deletion strains, locus YLR102C, strain apc9, stronger effect = lower value): 0.977 (inactive); normalized growth (S. cerevisiae deletion strains, locus YLR113W, strain HOG1, stronger effect = lower value): 0.942 (inactive); normalized growth (S. cerevisiae deletion strains, locus YLR221C, strain rsa3, stronger effect = lower value): 0.893 (active); normalized growth (S. cerevisiae deletion strains, locus YLR258W, strain gsy2, stronger effect = lower value): 0.886 (active); normalized growth (S. cerevisiae deletion strains, locus YLR262C, strain YPT6 (second series), stronger effect = lower value): 0.44 (active); normalized growth (S. cerevisiae deletion strains, locus YLR262C, strain YPT6, stronger effect = lower value): 0.352 (active); normalized growth (S. cerevisiae deletion strains, locus YLR268W, strain sec22, stronger effect = lower value): 0.764 (active); normalized growth (S. cerevisiae deletion strains, locus YLR320W, strain mms22, stronger effect = lower value): 0.864 (active); normalized growth (S. cerevisiae deletion strains, locus YLR330W, strain CHS5, stronger effect = lower value): 0.931 (inactive); normalized growth (S. cerevisiae deletion strains, locus YLR342W, strain FKS1 (second series), stronger effect = lower value): 0.643 (active); normalized growth (S. cerevisiae deletion strains, locus YLR342W, strain FKS1, stronger effect = lower value): 0.924 (inactive); normalized growth (S. cerevisiae deletion strains, locus YLR357W, strain rsc2, stronger effect = lower value): 0.937 (inactive); normalized growth (S. cerevisiae deletion strains, locus YLR370C, strain arc18, stronger effect = lower value): 0.942 (inactive); normalized growth (S. cerevisiae deletion strains, locus YLR371W, strain rom2, stronger effect = lower value): 0.918 (inactive); normalized growth (S. cerevisiae deletion strains, locus YLR384C, strain iki3, stronger effect = lower value): 0.976 (inactive); normalized growth (S. cerevisiae deletion strains, locus YLR418C, strain cdc73, stronger effect = lower value): 0.706 (active); normalized growth (S. cerevisiae deletion strains, locus YML016C, strain PPZ1, stronger effect = lower value): 0.899 (active); normalized growth (S. cerevisiae deletion strains, locus YML032C, strain rad52, stronger effect = lower value): 0.959 (inactive); normalized growth (S. cerevisiae deletion strains, locus YML120C, strain ndi1, stronger effect = lower value): 0.976 (inactive); normalized growth (S. cerevisiae deletion strains, locus YML124C, strain tub3, stronger effect = lower value): 0.972 (inactive); normalized growth (S. cerevisiae deletion strains, locus YMR058W, strain fet3, stronger effect = lower value): 0.231 (active); normalized growth (S. cerevisiae deletion strains, locus YMR078C, strain ctf18, stronger effect = lower value): 0.981 (inactive); normalized growth (S. cerevisiae deletion strains, locus YMR125W, strain sto1, stronger effect = lower value): 1.02 (inactive); normalized growth (S. cerevisiae deletion strains, locus YMR129W, stronger effect = lower value): 0.958 (inactive); normalized growth (S. cerevisiae deletion strains, locus YMR205C, strain PFK2, stronger effect = lower value): 0.866 (active); normalized growth (S. cerevisiae deletion strains, locus YMR223W, strain ubp8, stronger effect = lower value): 0.839 (active); normalized growth (S. cerevisiae deletion strains, locus YMR231W, strain pep5, stronger effect = lower value): 0.81 (active); normalized growth (S. cerevisiae deletion strains, locus YMR263W, strain SAP30, stronger effect = lower value): 1 (inactive); normalized growth (S. cerevisiae deletion strains, locus YMR307W, strain GAS1, stronger effect = lower value): 0.43 (active) and 0.863 (active); normalized growth (S. cerevisiae deletion strains, locus YNL067W, strain RPL9B, stronger effect = lower value): 0.824 (active); normalized growth (S. cerevisiae deletion strains, locus YNL071W, strain lat1, stronger effect = lower value): 0.941 (inactive); normalized growth (S. cerevisiae deletion strains, locus YNL128W, strain TEP1, stronger effect = lower value): 0.642 (active); normalized growth (S. cerevisiae deletion strains, locus YNL153C, strain GIM3, stronger effect = lower value): 0.939 (inactive); normalized growth (S. cerevisiae deletion strains, locus YNL175C, strain NOP13, stronger effect = lower value): 1.01 (inactive); normalized growth (S. cerevisiae deletion strains, locus YNL183C, strain NPR1, stronger effect = lower value): 0.927 (inactive); normalized growth (S. cerevisiae deletion strains, locus YNL197C, strain WHI3, stronger effect = lower value): 0.997 (inactive); normalized growth (S. cerevisiae deletion strains, locus YNL209W, strain ssb2, stronger effect = lower value): 0.698 (active); normalized growth (S. cerevisiae deletion strains, locus YNL224C, strain SQS1, stronger effect = lower value): 1.02 (inactive); normalized growth (S. cerevisiae deletion strains, locus YNL233W, strain BNI4, stronger effect = lower value): 0.845 (active); normalized growth (S. cerevisiae deletion strains, locus YNL248C, strain rpa49, stronger effect = lower value): 0.951 (inactive); normalized growth (S. cerevisiae deletion strains, locus YNL250W, strain rad50, stronger effect = lower value): 0.944 (inactive); normalized growth (S. cerevisiae deletion strains, locus YNL271C, strain bni1, stronger effect = lower value): 0.909 (active); normalized growth (S. cerevisiae deletion strains, locus YNL298W, strain CLA4, stronger effect = lower value): 0.953 (inactive); normalized growth (S. cerevisiae deletion strains, locus YNL307C, strain MCK1, stronger effect = lower value): 0.903 (active); normalized growth (S. cerevisiae deletion strains, locus YNL322C, strain KRE1 (second series), stronger effect = lower value): 1 (inactive); normalized growth (S. cerevisiae deletion strains, locus YNL322C, strain KRE1, stronger effect = lower value): 0.918 (active) and 0.978 (inactive); normalized growth (S. cerevisiae deletion strains, locus YNR049C, strain mso1, stronger effect = lower value): 0.962 (inactive); normalized growth (S. cerevisiae deletion strains, locus YNR052C, strain pop2, stronger effect = lower value): 0.968 (inactive); normalized growth (S. cerevisiae deletion strains, locus YOL006C, strain TOP1, stronger effect = lower value): 0.202 (active); normalized growth (S. cerevisiae deletion strains, locus YOL012C, strain htz1): 0.327 (inactive); normalized growth (S. cerevisiae deletion strains, locus YOL147C, strain pex11, stronger effect = lower value): 0.989 (inactive); normalized growth (S. cerevisiae deletion strains, locus YOR001W, strain rrp6, stronger effect = lower value): 0.91 (inactive); normalized growth (S. cerevisiae deletion strains, locus YOR061W, strain CKA2, stronger effect = lower value): 0.794 (active); normalized growth (S. cerevisiae deletion strains, locus YOR069W, strain VPS5, stronger effect = lower value): 0.906 (active); normalized growth (S. cerevisiae deletion strains, locus YOR070C, strain gyp1, stronger effect = lower value): 0.916 (active); normalized growth (S. cerevisiae deletion strains, locus YOR080W, strain dia2, stronger effect = lower value): 0.978 (inactive); normalized growth (S. cerevisiae deletion strains, locus YOR083W, strain WHI5 (second series), stronger effect = lower value): 1.03 (inactive); normalized growth (S. cerevisiae deletion strains, locus YOR083W, strain WHI5, stronger effect = lower value): 0.909 (inactive); normalized growth (S. cerevisiae deletion strains, locus YOR106W, strain vam3, stronger effect = lower value): 0.718 (active); normalized growth (S. cerevisiae deletion strains, locus YOR136W, strain idh2, stronger effect = lower value): 0.965 (inactive); normalized growth (S. cerevisiae deletion strains, locus YOR144C, strain elg1, stronger effect = lower value): 0.99 (inactive); normalized growth (S. cerevisiae deletion strains, locus YOR184W, strain ser1, stronger effect = lower value): 0.792 (active); normalized growth (S. cerevisiae deletion strains, locus YOR231W, strain MKK1, stronger effect = lower value): 0.999 (inactive); normalized growth (S. cerevisiae deletion strains, locus YOR265W, strain rbl2, stronger effect = lower value): 0.903 (active); normalized growth (S. cerevisiae deletion strains, locus YOR270C, strain vph1, stronger effect = lower value): 0.884 (inactive); normalized growth (S. cerevisiae deletion strains, locus YOR290C, strain snf2, stronger effect = lower value): 0.958 (inactive); normalized growth (S. cerevisiae deletion strains, locus YOR316C, strain cot1, stronger effect = lower value): 0.971 (inactive); normalized growth (S. cerevisiae deletion strains, locus YPL051W, strain arl3, stronger effect = lower value): 0.748 (active); normalized growth (S. cerevisiae deletion strains, locus YPL055C, strain LGE1, stronger effect = lower value): 0.64 (active); normalized growth (S. cerevisiae deletion strains, locus YPL078C, strain atp4, stronger effect = lower value): 0.984 (inactive); normalized growth (S. cerevisiae deletion strains, locus YPL106C, strain sse1, stronger effect = lower value): 0.932 (inactive); normalized growth (S. cerevisiae deletion strains, locus YPL240C, strain hsp82, stronger effect = lower value): 0.9 (active); normalized growth (S. cerevisiae deletion strains, locus YPL241C, strain CIN2, stronger effect = lower value): 0.918 (active) and 0.973 (inactive); normalized growth (S. cerevisiae deletion strains, locus YPL256C, strain CLN2, stronger effect = lower value): 0.932 (inactive); normalized growth (S. cerevisiae deletion strains, locus YPR119W, strain clb2, stronger effect = lower value): 0.981 (inactive); normalized growth (S. cerevisiae deletion strains, locus YPR141C, strain kar3, stronger effect = lower value): 0.974 (inactive); normalized growth (S. cerevisiae deletion strains, locus YPR163C, strain tif3, stronger effect = lower value): 0.958 (inactive); normalized growth (S. cerevisiae deletion strains, locus YPR167C, strain met16, stronger effect = lower value): 0.903 (active); normalized growth (S. cerevisiae deletion strains, strain wtn01, stronger effect = lower value): 0.772 (active); normalized growth (S. cerevisiae strains, strain wild type, stronger effect = lower value): 0.818 (active)

Reference: PubChem BioAssay AID1159580 (chemical genetic matrix, 2015)
